# This is a sample that favours compounds with a hit; in the whole collection about 3% have one here.
# A549 tox = A549 cytotoxicity, counter-screen for Nrf2 inhibitors. Potency, µM (top dose mostly 46 µM), for the others: top-dose activity change, negative = cytotoxicity, most hits filed as inhibitors. A549 ARE-Fluc cells, CellTiter-Fluor viability, 18-24 h. 390,000 tested, 0.16% active; note: % is set by controls: 0 for no effect and ±100 for the full control effect
#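 A549 ARE-Fluc cells in 5% FBS OPTI-MEM, 5000 cells/well, rested 2 h then exposed to compounds in concentration-response for 18-24 h at 37 °C. Viability by CellTiter-Fluor fluorescence (Ex 405/Em 525) after 30 min; luciferase luminescence (BugLite, 15 min, RT) read afterwards.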
# TrxR1 substrate = substrates of rat thioredoxin reductase 1. O89049. AID 588456. Potency, µM (doses to about 114 µM), for inactives: top-dose activity change, negative = substrate turnover. 390,000 tested, 0.01% active. purified TrxR1 substrate turnover, NADPH consumption readout; note: % is set by controls: 0 for no effect and ±100 for the full control effect; nearly all actives have a fitted effect of over 50% in size
#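 Rat TrxR1, dispensed at 90 nM, was prereduced with 400 uM NADPH (final) for 5 min at ~22 deg C, then incubated with compound 15 min before 400 uM selenite. A first-read NADPH fluorescence drop versus no-compound background flagged substrates.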
# Nrf2 inh = blocks Nrf2 signaling | Potency, µM (series often up to 46 µM), for the others: top-dose activity change, negative = inhibition, hits mostly inhibitors | A549 ARE-Fluc reporter, luciferase luminescence, 18-24 h | AID 504444 | 360,000 tested, 2.1% active; note: % is set by controls: 0 for no effect and ±100 for the full control effect; nearly all actives have a fitted effect of over 60% in size
#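 A549 ARE_Fluc cells, 5000/well, 5% FBS OPTI-MEM; compounds in dose-response, 18-24 h at 37 °C/5% CO2; CellTiter-Fluor viability read (Ex 405/Em 525), then BugLite luciferase luminescence = Nrf2 activity.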
# rTrxR1 inhibitor = inhibitors of rat thioredoxin reductase 1 | Potency, µM (series often up to 114 µM), without a hit: at the highest dose activity change, negative = inhibition, usual class: inhibitors | 390,000 tested, 1% active | O89049 | recombinant rTrxR1, NADPH fluorescence consumption, selenite substrate; note: % is set by controls: 0 for no effect and ±100 for the full control effect; nearly all actives have a fitted effect of over 65% in size
#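 Rat TrxR1 (90 nM in the dispensed reagent) was pre-reduced with 400 uM NADPH for 5 min at room temperature, then incubated with compound for 15 min. After 400 uM selenite was added, NADPH fluorescence (Ex 340/Em 450 nm) was followed for 8 min.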
# GALK inhibitor = inhibitors of human galactokinase. Purified GALK, Kinase-Glo residual ATP luminescence. 270,000 tested, 0.007% active. P51570. Potency, µM (titrated, usually from 57.5 µM), inactives show at the highest dose activity change, negative = inhibition, usual class: inhibitors. AID 1868; note: % is set by controls: 0 for no effect and ±100 for the full control effect
# Target sequence (P51570 whole entry, looked up): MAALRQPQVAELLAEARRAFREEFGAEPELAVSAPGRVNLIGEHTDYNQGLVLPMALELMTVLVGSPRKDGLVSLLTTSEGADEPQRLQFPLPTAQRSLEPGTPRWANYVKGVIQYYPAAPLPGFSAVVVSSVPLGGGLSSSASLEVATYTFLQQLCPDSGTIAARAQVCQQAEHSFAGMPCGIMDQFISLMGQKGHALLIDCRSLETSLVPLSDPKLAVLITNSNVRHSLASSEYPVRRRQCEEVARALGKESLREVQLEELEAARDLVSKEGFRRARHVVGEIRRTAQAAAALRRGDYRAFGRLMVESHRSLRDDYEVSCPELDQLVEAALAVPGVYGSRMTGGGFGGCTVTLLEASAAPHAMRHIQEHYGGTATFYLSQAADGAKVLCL
#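 Galactose (100 uM) and ATP (35 uM) were turned over by 5 nM GALK for 1 h at RT. Kinase-Glo Plus then converted the remaining ATP into a luminescent signal.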
# Nrf2 ARE act = Nrf2 pathway activation | AREc32 ARE-luciferase reporter (MCF7-derived line), luminescence, 24 h | Potency, µM (titrated, usually from 46.1 µM), for the others: at the highest dose activation, usual class: activators | 410,000 tested, 0.31% active | AID 624171; note: % of control where 0% means no effect; nearly all actives have a fitted effect of over 65% in size
#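 Reporter line AREc32 (ARE-Fluc), seeded overnight in OPTI-MEM with 5% FBS; compound pin-transferred, 24 hr at 37 deg C, 5% CO2; luminescent read-out.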
# Active calls of the source: *; ? = inconclusive; / = no result given; ! = a repeat was not active; [ ] = dose if it differs, or a comment. Calls come from the whole dose curve; as a rule, active = well fitted curve in the direction sought with a large enough effect; inconclusive = small, poorly fitted or top-dose-only effect, or another doubt; inactive = no such curve, though single readings can be large; an effect the other way counts as inactive or inconclusive. Potency is the fitted concentration of half-maximal effect.
SMILES,A549 tox,TrxR1 substrate,Nrf2 inh,rTrxR1 inhibitor,GALK inhibitor,Nrf2 ARE act
COc1ccc(-c2cc(=O)c3cc(OCC(=O)OC(C)C)ccc3o2)cc1,-12.0%,172.9%,6.7%,24.9%,/,-0.8%
COC1CCC(OC2CC(C3(C)CCC4(CC(O)C(C)C(C(C)/C=C(\C)C(=O)C(C)CC(C)C(=O)O)O4)O3)OC3(OC(C4OC(O)(CO)C(C)CC4C)CC3C)C2C)OC1C (stereo unspecified),0.651µM*,-8.1%,0.411µM*,-8.5%,/,7.8%
CC1(C)N([O])C(c2ccc(C(=O)O)cc2)=[N+]([O-])C1(C)C,/,-9.7%,/,-3.1%,/,/
C=CCn1c(O)c(C=Nc2ccc(F)cc2)c(=O)[nH]c1=O,3.3%,-5.8%,-9.5%,5.6%,-2.3%,-0.6%
O=C1Nc2ccccc2/C1=C/c1cnc[nH]1,6.3%,-17.2%,7.31µM*,-8.8%,-3.6%,3.8%
COc1ccc(CCNC2CCCCC2)cc1,-10.4%,6.5%,-6.1%,17.3%,-0.9%,-0.8%
CN1CC(C(=O)c2ccc(Cl)cc2)C(c2ccc(Cl)cc2Cl)C1 (stereo unspecified),0.1%,0.4%[57.1 µM],5.9%,13.6%[57.1 µM],-0.3%,6.7%
C=CCn1c(O)c(C=Nc2ccc(N(CC)CC)cc2)c(=O)[nH]c1=O,-10.8%,10.1%,3.26µM*,11.6%,-5.6%,5.4%
COc1ccc2cc1Oc1ccc(cc1)C[C@H]1c3cc(c(OC)cc3CCN1C)Oc1c(OC)c(OC)cc3c1[C@H](C2)N(C)CC3,6.51µM*,1.4%,?,?,-4.0%,5.7%
COc1ccc(NC(=O)CCc2nc(C3=CCN(Cc4cccc(C)c4)CC3)no2)c(OC)c1,5.0%,-2.1%[57.1 µM],/,8.3%[57.1 µM],/,0.5%
COc1ccccc1NC(=O)c1oc2ccccc2c1NC(=O)c1ccccc1C(F)(F)F,-0.8%,73.9%,5.2%,-10.4%,/,4.6%
O=C(c1ccc(N2CCCCCC2)c([N+](=O)[O-])c1)N1CCC2(CC1)OCCO2,?,-5.9%,23.1µM*,9.3%[57.1 µM],5.9%,-0.5%
O=C(CSc1nnc(NC(=O)c2cccc(F)c2)s1)NCc1ccco1,-1.1%,6.7%,19.1%,23.4%,-5.3%,?
Oc1ccc2c3c1O[C@H]1c4oc5ccccc5c4C[C@@]4(O)C(C2)N(CC2CC2)CCC314 (stereo partly specified),/,0.2%[57.1 µM],/,?,/,/
COC[C@H]1OC(=O)c2coc3c2[C@@]1(C)C1=C(C3=O)C2CCC(=O)[C@@]2(C)C[C@H]1OC(C)=O (stereo partly specified),/,14.8%[57.1 µM],/,15µM*!,/,/
N#Cc1cccc(NC(=O)CSc2nc3c(cc2C#N)N2CCC3CC2)c1,4.7%,7.0%,?,13.6%,/,2.7%
CC12CC[C@H]3[C@@H](CCC4(O)C[C@H](O)CCC34/C=N/NC(=O)c3ccccc3Cl)C1(O)CCC2C1=CC(=O)OC1 (stereo partly specified),3.4%,5.3%,-21.8%,19.8%,/,0.2%
CCCCN=C[C@]12CCC(O)CC1(O)CCC1[C@@H]2CC[C@]2(C)[C@H](C3C=CC(=O)O3)CCC12O (stereo partly specified),-16.3%,-0.8%,?,16.3%,0.7%,-3.1%
COc1ccc2c(c1)/C(=C/c1cnc[nH]1)C(=O)N2,?,4.1%[57.1 µM],18.4µM*,10.9%[57.1 µM],/,-1.6%
CCCNC(=O)NC(=O)COc1ccc(-c2ccc(C#N)cc2)cc1,0.4%,0.2%,?,11.4%,0.7%,-0.2%
Cc1ccc(NC(=O)C2CCCN(c3ncnc4onc(C)c34)C2)c(Cl)c1 (stereo unspecified),-11.4%,-2.5%,25.9µM*,12.8%,/,0.8%
O=P(Oc1ccccc1)(Oc1ccccc1)C(Nc1ccccc1)c1ccccc1 (stereo unspecified),-15.7%,-6.9%,20.6µM*,-1.2%,-0.3%,0.0%
O=C(c1ccc2c(c1)OCO2)N1CCC2(CC1)OCCO2,16.2%,2.8%[57.1 µM],11.2%,-6.9%[57.1 µM],0.3%,0.0%
CCC(C(=O)Nc1ccccc1C(=O)OC)n1nc(C)c2c(C)n(-c3ccc(C)cc3)nc2c1=O (stereo unspecified),-21.9%,7.9%,18.4µM*,31.3%,/,-1.4%
Cc1nn(-c2nccs2)c2c1C(=O)CC(C)(C)C2Br (stereo unspecified),3.6%,-1.3%,?,15.0%,/,2.8%
SMILES,A549 tox,TrxR1 substrate,Nrf2 inh,rTrxR1 inhibitor,GALK inhibitor,Nrf2 ARE act
O=C1NC2C(=CC(O)C(O)C2O)c2cc3c(cc21)OCO3 (stereo unspecified),?,4.2%[11.4 µM],2.06µM*,-4.8%[11.4 µM],/,-1.9%
COC(=O)c1sc(NC(=O)/C=C/c2ccc(OC)c(OC)c2)c(C(=O)OC)c1C,1.8%,6.8%,?,9.4%,/,0.5%
Cc1ccc(-c2nn(C)c(=O)c3ccccc23)cc1CNC(=O)/C=C/c1ccccc1,-18.3%,13.4%[57.1 µM],?,23.0%[57.1 µM],4.2%,2.6%
CN1CCC(O)(c2ccc(Cl)cc2)C(C(=O)c2ccc(Cl)cc2)C1 (stereo unspecified),1.2%,4.4%,-4.0%,0.112µM*,7.7%,?
Cc1ccc(Sc2ccc(N3CCCC(C(=O)Nc4ccc(Cl)cc4)C3)nn2)cc1 (stereo unspecified),-13.9%,8.0%,?,28.5%,/,-0.3%
Nc1nc(F)nc2c1ncn2[C@@H]1O[C@H](CO)[C@@H](O)[C@H]1O,?,8.1%,0.92µM*,21.7%,/,-2.1%
COc1cc2c3cc1Oc1c(OC)c(OC)cc4c1[C@H](Cc1ccc(cc1)Oc1cc(ccc1O)C[C@H]3N(C)CC2)N(C)CC4,13µM*,5.9%,-10.6%,17.1%,/,4.5%
C[n+]1c(-c2ccccc2)c2cc(N)ccc2c2ccc(N)cc21,?,-1.3%,1.84µM*,39.9%,/,-3.3%
CC(C)c1ccc(NC(=O)Cn2c(=O)oc3cc(S(=O)(=O)N4CCCC4)ccc32)cc1,-11.1%,-5.1%,20.6µM*,-13.0%,/,-1.2%
N#Cc1cc2c(nc1SCC(=O)Nc1cccc(C(F)(F)F)c1)C1CCN2CC1,-13.5%,1.7%[11.4 µM],20.6µM*,6.0%,/,2.3%
COc1cc2c3cc1Oc1cc(ccc1O)C[C@@H]1c4c(cc(OC)c(O)c4Oc4ccc(cc4)C[C@H]3N(C)CC2)CCN1C,8.2µM*,-5.0%,-13.1%,1.9%,-1.3%,0.7%
CCN1C[C@]2(C)CC[C@H](O)[C@@]34[C@@H]5C[C@@H]6[C@@H](OC)C[C@@](O)(C5[C@H]6O)[C@@H](C[C@@H]23)[C@@H]14,/,/,/,0.8%,/,/

# Compound activity from PubChem BioAssay.
